These results are taken from PubChem BioAssay (EPA / NIEHS).

For orientation: AC50 means the midpoint of the concentration-response curve, whichever way the signal moves.

Read-out in experiment [1]: Tissue Factor, F3 (gene 2152)
Put plainly: BSK_CASM3C_TissueFactor: BioMAP Diversity Plus: CASM3C Assay for Tissue Factor Biomarker Activity (AID 2283052).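 Also: cell surface tissue factor protein level read by ELISA.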 To be noted: primary human coronary artery smooth muscle cells; actives raise or lower the signal.

Read-out in experiment [2]: Interferon-gamma inducible Protein 10 (IP10), CXCL10 (gene 3627)
The experiment can be described thus: BSK_hDFCGF_IP10: BioMAP Diversity Plus: hDFCGF Assay for Interferon-gamma inducible Protein 10 (IP10) Biomarker Activity (AID 2283053). To be noted: primary human foreskin fibroblasts; actives raise or lower the signal. In a few lines:
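Cells: human dermal foreskin fibroblasts. Exposure: 24 h post-dosing. Detection: IP-10 ELISA, with values expressed against DMSO controls and fitted in both directions.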

Read-out in experiment [3]: Urokinase-type plasminogen activator receptor (uPAR), PLAUR (gene 5329)
Put plainly: BSK_CASM3C_uPAR: BioMAP Diversity Plus: CASM3C Assay for Urokinase-type plasminogen activator receptor (uPAR) Biomarker Activity (AID 2283054).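 Also: cell-surface uPAR protein level quantified by ELISA.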 The settings on record: primary human coronary artery smooth muscle cells; actives raise or lower the signal.

Read-out in experiment [4]: Vascular cell adhesion molecule 1 (VCAM1), VCAM1 (gene 7412)
Put plainly: BSK_CASM3C_VCAM1: BioMAP Diversity Plus: CASM3C Assay for Vascular cell adhesion molecule 1 (VCAM1) Biomarker Activity (AID 2283055).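 Also: VCAM-1 protein level quantified by ELISA on the cells.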 To be noted: primary human coronary artery smooth muscle cells; actives raise or lower the signal.

Read-out in experiment [5]: Collagen III, COL3A1 (gene 1281)
Put plainly: BSK_hDFCGF_CollagenIII: BioMAP Diversity Plus: hDFCGF Assay for Collagen III Biomarker Activity (AID 2283056). To be noted: primary human foreskin fibroblasts; actives raise or lower the signal. In a few lines:
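ELISA read-out of collagen III from human skin fibroblast cultures sampled 24 h post-dosing. Values were derived by bidirectional fitting relative to the DMSO vehicle control.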

Read-out in experiment [6]: Epidermal growth factor receptor (EGFR), EGFR (gene 1956)
The experiment can be described thus: BSK_hDFCGF_EGFR: BioMAP Diversity Plus: hDFCGF Assay for Epidermal growth factor receptor (EGFR) Biomarker Activity (AID 2283057). To be noted: primary human foreskin fibroblasts; actives raise or lower the signal. The essentials:
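Dosing human primary skin fibroblasts, then measuring surface EGFR by ELISA at 24 h, gives the endpoint; gains and losses relative to DMSO were fitted in both directions.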

Read-out in experiment [7]: Interleukin-8 (IL8), CXCL8 (gene 3576)
The experiment can be described thus: BSK_hDFCGF_IL8: BioMAP Diversity Plus: hDFCGF Assay for Interleukin-8 (IL8) Biomarker Activity (AID 2283058). To be noted: primary human foreskin fibroblasts; actives raise or lower the signal. The essentials: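 Cells used are human skin primary fibroblasts. Chemical is added, cultures run 24 h, then IL-8 is quantified by ELISA, and gain or loss versus DMSO control is fitted in both directions.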

Experiment [8] in a line: BSK_hDFCGF_Proliferation: Cell Proliferation Assessment in the BioMAP Diversity Plus: hDFCGF Assay (AID 2283059).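 Also: curves fitted for both rise and fall of signal versus DMSO baseline.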 The settings on record: primary human foreskin fibroblasts. In a few lines:
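Sub-confluent human foreskin fibroblast cultures receive test chemical […]. Relative cell number is quantified by sulforhodamine B staining (0.1%, after 10% TCA fixation) at 560 nm, with bidirectional fitting referenced to DMSO.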

Read-out in experiment [9]: Macrophage colony-stimulating factor (MCSF), CSF1 (gene 1435)
Put plainly: BSK_hDFCGF_MCSF: BioMAP Diversity Plus: hDFCGF Assay for Macrophage colony-stimulating factor (MCSF) Biomarker Activity (AID 2283060). To be noted: primary human foreskin fibroblasts; actives raise or lower the signal. In a few lines: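 Primary human foreskin fibroblasts dosed with chemical; 24 h later, M-CSF quantified by ELISA; curves fitted in both directions vs DMSO negative control.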

Experiment [10] can be described thus: BSK_hDFCGF_SRB: Viability Assessment in the BioMAP Diversity Plus: hDFCGF Assay (AID 2283061).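 Also: cells exposed to compound for 24 h before the read.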 The settings on record: primary human foreskin fibroblasts. In a few lines:
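Readout is SRB absorbance at 560 nm, reflecting total protein in parallel cultures of human foreskin fibroblasts harvested 24 h after chemical dosing. Activity was fitted bidirectionally relative to DMSO.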

Read-out in experiment [11]: TIMP metallopeptidase inhibitor 1 (TIMP1), TIMP1 (gene 7076)
The experiment can be described thus: BSK_hDFCGF_TIMP1: BioMAP Diversity Plus: hDFCGF Assay for TIMP metallopeptidase inhibitor 1 (TIMP1) Biomarker Activity (AID 2283062). The settings on record: primary human foreskin fibroblasts; actives raise or lower the signal. The essentials: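 Human skin fibroblasts (primary), hDFCGF system; compound exposure 24 h; TIMP-1 by ELISA; bidirectional fit vs DMSO negative control; overt cytotoxicity by SRB in parallel wells.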

Read-out in experiment [12]: Monokine induced gamma interferon (MIG), CXCL9 (gene 4283)
Put plainly: BSK_hDFCGF_MIG: BioMAP Diversity Plus: hDFCGF Assay for Monokine induced gamma interferon (MIG) Biomarker Activity (AID 2283063). The settings on record: primary human foreskin fibroblasts; actives raise or lower the signal. In a few lines:
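Chemicals were added to primary human foreskin fibroblast cultures, which were sampled 24 h later. MIG levels were then quantified by ELISA and responses fitted in both directions relative to DMSO.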

Read-out in experiment [13]: Matrix Metallopeptidase 1 (MMP1), MMP1 (gene 4312)
Put plainly: BSK_hDFCGF_MMP1: BioMAP Diversity Plus: hDFCGF Assay for Matrix Metallopeptidase 1 (MMP1) Biomarker Activity (AID 2283064). The settings on record: primary human foreskin fibroblasts; actives raise or lower the signal. The essentials:
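ELISA read-out of MMP1 from human foreskin fibroblasts (primary skin cells), 24 h post-dose. Gain or loss of signal was fitted bidirectionally versus DMSO negative control; cytotoxicity was checked by SRB in parallel cultures.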

Read-out in experiment [14]: Vascular cell adhesion molecule 1 (VCAM1), VCAM1 (gene 7412)
Put plainly: BSK_hDFCGF_VCAM1: BioMAP Diversity Plus: hDFCGF Assay for Vascular cell adhesion molecule 1 (VCAM1) Biomarker Activity (AID 2283065).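 As to AC50: VCAM-1 protein level quantified by ELISA after 24 h chemical exposure.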 The settings on record: primary human foreskin fibroblasts; actives raise or lower the signal. In a few lines:
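Human foreskin fibroblast primary cells, chemical exposure 24 h; VCAM-1 by ELISA; bidirectional fit, DMSO = negative control/baseline.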

Read-out in experiment [15]: Plasminogen activator inhibitor-1 (PAI1), SERPINE1 (gene 5054)
Put plainly: BSK_hDFCGF_PAI1: BioMAP Diversity Plus: hDFCGF Assay for Plasminogen activator inhibitor-1 (PAI1) Biomarker Activity (AID 2283066). To be noted: primary human foreskin fibroblasts; actives raise or lower the signal. The essentials: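 Fibroblasts from human foreskin were treated with test chemical. After 24 h, PAI-1 was measured by ELISA. Activity was fitted in both directions relative to DMSO.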

Read-out in experiment [16]: Intercellular Adhesion Molecule 1 (ICAM1), ICAM1 (gene 3383)
The experiment can be described thus: BSK_KF3CT_ICAM1: BioMAP Diversity Plus: KF3CT Assay for Intercellular Adhesion Molecule 1 (ICAM1) Biomarker Activity (AID 2283067). The settings on record: primary human keratinocytes with fibroblasts; actives raise or lower the signal. In a few lines:
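ICAM-1 levels are measured by ELISA 24 h after dosing a primary human co-culture of keratinocytes and foreskin fibroblasts. Activity in either direction is fitted relative to DMSO vehicle.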

Read-out in experiment [17]: Interferon-gamma inducible Protein 10 (IP10), CXCL10 (gene 3627)
The experiment can be described thus: BSK_KF3CT_IP10: BioMAP Diversity Plus: KF3CT Assay for Interferon-gamma inducible Protein 10 (IP10) Biomarker Activity (AID 2283068). The settings on record: primary human keratinocytes with fibroblasts; actives raise or lower the signal. In a few lines: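 ELISA read-out of IP-10 after 24 h chemical dosing of human skin primary co-culture (keratinocytes, foreskin fibroblasts). Gain or loss of signal relative to DMSO, bidirectional curve fit.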

Experiment [18] in a line: BSK_KF3CT_SRB: Viability Assessment in the BioMAP Diversity Plus: KF3CT Assay (AID 2283069).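 Also: total protein by sulforhodamine B staining as a cytotoxicity measure; read 24 h after compound addition; fitted for both signal gain and loss against DMSO baseline.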 The settings on record: primary human keratinocytes with fibroblasts. In a few lines: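 SRB read-out at 560 nm (0.1% stain, TCA-fixed cells) gauges overt cytotoxicity in a human skin keratinocyte–fibroblast co-culture 24 h post-dosing. Signal change was fitted bidirectionally relative to DMSO control.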

Read-out in experiment [19]: Interleukin-1 alpha (IL1a), IL1A (gene 3552)
Put plainly: BSK_KF3CT_IL1a: BioMAP Diversity Plus: KF3CT Assay for Interleukin-1 alpha (IL1a) Biomarker Activity (AID 2283070). The settings on record: primary human keratinocytes with fibroblasts; actives raise or lower the signal. The essentials: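 Primary skin co-culture (keratinocytes, foreskin fibroblasts), 24 h exposure; ELISA for IL-1a; bidirectional curve fit vs DMSO.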

Values joined by “and” are separate entries in the source; they are usually repeats but may differ in a detail not shown here. Identical values can stand only once. Where a structure was tested more than once in an assay, its records may differ in their call. Active and inactive are the calls of the source. The calls were made as follows: active = hit-call score of the fitted dose curve at least 0.9, where 1 is the maximum; inactive = score below 0.9.

Turning to `CCOC1Oc2ccc(OS(C)(=O)=O)cc2C1(C)C` (configuration not stated), the outcome in [1], in experiment [2], in [3], in experiment [4], in experiment [5] and in experiment [6] was inactive. The outcome in experiment [7], in experiment [8], in [9], in experiment [10], in experiment [11] and in experiment [12] was inactive. Further, the result in experiment [13], in experiment [14], in [15], in experiment [16], in experiment [17] and in [18] was inactive. In addition, the result in [19] was inactive.

For the molecule `O=S(=O)(O)C(F)(F)C(F)(F)C(F)(F)C(F)(F)C(F)(F)C(F)(F)C(F)(F)C(F)(F)F`, the result in experiment [1], in [2], in experiment [3], in experiment [4], in experiment [5] and in experiment [6] was inactive. In addition, the result in [7], in [8], in experiment [9], in [10], in experiment [11] and in [12] was inactive. Further, the outcome in experiment [13], in [14], in [15], in experiment [16], in experiment [17] and in experiment [18] was inactive. Also, the result in [19] was inactive. In addition, the half-maximal activity concentration (AC50) in [2] is 21.7 µM (active) [middle of 7 runs]; in experiment [4] it was 13 µM (active) and 30 µM (active); in experiment [5], 35.1 µM (active) and 30.8 µM (active); in experiment [6], 3.97 µM (active); in experiment [9] it was 48.1 µM (active) and 48.4 µM (active); in experiment [10], 20 µM (active). The AC50 in experiment [11] is 0.485 µM (active); in [12], 30 µM (active) and 50.4 µM (active); in experiment [14] it was 20 µM (active) and 29.6 µM (active) and 30 µM (active); in experiment [15] it was 20 µM (active) and 48.5 µM (active); in experiment [16], 29.9 µM (active); in experiment [17] it was 23.1 µM (active) [middle of 5 runs]. Moreover, the AC50 is 39.2 µM (active) and 29.9 µM (active) in experiment [18]; 28.1 µM (active) and 16.4 µM (active) in [19].

`O=[N+]([O-])c1c(Cl)c(Cl)c(Cl)c(Cl)c1Cl`: the outcome in experiment [1], in experiment [3], in experiment [4], in [6], in experiment [7] and in experiment [11] was inactive. Moreover, the outcome in [16] was inactive. Besides, the AC50 is 38 µM (active) in experiment [2]; 14.9 µM (active) in experiment [5]; 19.7 µM (active) in [8]; 18 µM (active) in [9]; 31 µM (active) in experiment [10]; 29.3 µM (active) in experiment [12]. Besides, the AC50 in experiment [13] is 0.255 µM (active); in [14] it was 20 µM (active); in experiment [15] it was 28.8 µM (active); in experiment [17] it was 17.6 µM (active); in [18] it was 25.3 µM (active); in experiment [19], 24.4 µM (active).

`Oc1ccc(Cl)cc1Cc1ccccc1`: the AC50 in experiment [1] is 31.3 µM (active) [middle of 4 runs]; in experiment [3], 33.9 µM (active) [middle of 6 runs]; in experiment [4] it was 33.2 µM (active) [middle of 7 runs]; in [6] it was 12.4 µM (active) [middle of 4 runs]; in experiment [7] it was 31.3 µM (active) [middle of 7 runs]; in experiment [8] it was 7.84 µM (active) [middle of 7 runs]. The AC50 is 14.7 µM (active) [middle of 7 runs] in experiment [9], 14.5 µM (active) [middle of 7 runs] in [14] and 24.5 µM (active) [middle of 6 runs] in experiment [15]. The outcome in experiment [1], in experiment [3] and in experiment [6] was inactive.

Regarding `[2H]C1([2H])[n+]2ccccc2-c2cccc[n+]2C1([2H])[2H]`, the result in experiment [1], in experiment [3], in experiment [4], in [6], in experiment [7] and in [9] was inactive. The result in [10], in experiment [11], in experiment [12], in experiment [14], in experiment [15] and in [16] was inactive. The result in experiment [18] was inactive. In addition, the AC50 in [2] is 5.27 µM (active); in [5], 1.16 µM (active); in [8], 8.95 µM (active); in [13], 3.17 µM (active); in [17], 4.43 µM (active); in experiment [19], 20 µM (active).
